Reference: PubChem BioAssay (EPA / NIEHS)
Records with an inconclusive call do not appear. Active and inactive are the calls of the source. How the source made its calls, unless noted: active means hit-call score of the fitted dose curve at least 0.9, where 1 is the maximum; inactive means score below 0.9.

Experiments:
[1] = BSK_LPS_PGE2: BioMAP Diversity Plus: LPS Assay for Prostaglandin E2 (PGE2) Biomarker Activity (AID 2283082); details: primary human HUVEC with PBMC; actives raise or lower the signal;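 on AC50: secreted prostaglandin E2 measured by ELISA in LPS-stimulated co-culture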
Outline: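 Primary human endothelial cells and blood mononuclear cells, co-cultured with LPS, receive test chemical; PGE2 ELISA follows at 24 h, with SRB-stained parallel cultures flagging cytotoxicity.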

[2] = read-out: Macrophage colony-stimulating factor (MCSF), CSF1 (gene 1435); test: BSK_LPS_MCSF: BioMAP Diversity Plus: LPS Assay for Macrophage colony-stimulating factor (MCSF) Biomarker Activity (AID 2283083); details: primary human HUVEC with PBMC; actives raise or lower the signal
Outline: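 ELISA readout of M-CSF after 24 h compound exposure in a human endothelial/PBMC co-culture. Activity, in either direction, is fitted relative to DMSO vehicle.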

[3] = read-out: Tissue Factor, F3 (gene 2152); test: BSK_LPS_TissueFactor: BioMAP Diversity Plus: LPS Assay for Tissue Factor Biomarker Activity (AID 2283084); details: primary human HUVEC with PBMC; actives raise or lower the signal
Outline: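 ELISA signal for cell-surface Tissue Factor (CD142) was read 24 h after compound dosing of an LPS-stimulated human endothelial–PBMC primary co-culture. Gain or loss of signal was scored relative to DMSO.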

[4] = read-out: Tumor necrosis factor (Homo sapiens) (UniProt P01375); test: BSK_LPS_TNFa: BioMAP Diversity Plus: LPS Assay for Tumour Necrosis Factor alpha (TNFa) Biomarker Activity (AID 2283085); details: primary human HUVEC with PBMC; actives raise or lower the signal;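 on AC50: TNFa protein level quantified by ELISA in the co-culture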
Outline: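 ELISA-based TNFa endpoint in a human endothelial–PBMC co-culture sampled 24 h post-exposure. Curves were fitted in both directions using DMSO as baseline of activity.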

[5] = read-out: Vascular cell adhesion molecule 1 (VCAM1), VCAM1 (gene 7412); test: BSK_LPS_VCAM1: BioMAP Diversity Plus: LPS Assay for Vascular cell adhesion molecule 1 (VCAM1) Biomarker Activity (AID 2283086); details: primary human HUVEC with PBMC; actives raise or lower the signal
Outline: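 Measured by ELISA: VCAM-1 in LPS-activated HUVEC/PBMC co-cultures 24 h after treatment. Values reflect bidirectional fitting with DMSO as baseline.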

[6] = read-out: CD38, CD38 (gene 952); test: BSK_SAg_CD38: BioMAP Diversity Plus: SAg Assay for CD38 Biomarker Activity (AID 2283087); details: primary human HUVEC with PBMC; actives raise or lower the signal
Outline: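 Measures CD38 on a human endothelial/PBMC co-culture driven by SEB and TSST-1, 24 h after compound exposure, using ELISA with fluorescence detection; DMSO defines baseline for bidirectional curve fitting.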

[7] = read-out: CD40, CD40 (gene 958); test: BSK_SAg_CD40: BioMAP Diversity Plus: SAg Assay for CD40 Biomarker Activity (AID 2283088); details: primary human HUVEC with PBMC; actives raise or lower the signal
Outline: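 Compounds were dosed onto a human primary endothelial–PBMC co-culture, and after 24 h CD40 was quantified by ELISA using a fluorescence signal. Activity in either direction was fitted relative to DMSO.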

[8] = read-out: CD69, CD69 (gene 969); test: BSK_SAg_CD69: BioMAP Diversity Plus: SAg Assay for CD69 Biomarker Activity (AID 2283089); details: primary human HUVEC with PBMC; actives raise or lower the signal;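 on AC50: cell surface CD69 protein quantified by ELISA with fluorescence detection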
Outline: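 ELISA, fluorescence read-out: CD69 on human umbilical vein endothelial cell + PBMC co-culture, 24 h post-dosing. Gain or loss of signal fitted bidirectionally against DMSO baseline.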

[9] = read-out: Monocyte Chemoattractant Protein-1 (MCP1), CCL2 (gene 6347); test: BSK_SAg_MCP1: BioMAP Diversity Plus: SAg Assay for Monocyte Chemoattractant Protein-1 (MCP1) Biomarker Activity (AID 2283090); details: primary human HUVEC with PBMC; actives raise or lower the signal
Outline: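 Values derive from bidirectional fitting of ELISA-measured MCP1 against DMSO controls. Readings were taken 24 h after dosing human vascular endothelial cells co-cultured with peripheral blood mononuclear cells under superantigen stimulation.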

[10] = read-out: E-selectin (Homo sapiens) (UniProt P16581); test: BSK_SAg_Eselectin: BioMAP Diversity Plus: SAg Assay for Eselectin Biomarker Activity (AID 2283091); details: primary human HUVEC with PBMC; actives raise or lower the signal
Outline: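 Co-culture: HUVEC + PBMC. Dose compound; 24 h. ELISA for E-selectin. Bidirectional fit vs DMSO.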

[11] = read-out: Monokine induced gamma interferon (MIG), CXCL9 (gene 4283); test: BSK_SAg_MIG: BioMAP Diversity Plus: SAg Assay for Monokine induced gamma interferon (MIG) Biomarker Activity (AID 2283092); details: primary human HUVEC with PBMC; actives raise or lower the signal
Outline: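 ELISA readout of MIG/CXCL9; primary human umbilical vein endothelial cells co-cultured with peripheral blood mononuclear cells; 24 h post-dose; gain/loss fit vs DMSO baseline.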

[12] = BSK_SAg_PBMCCytotoxicity: PBMC Cytotoxicity Assessment in the BioMAP Diversity Plus: SAg Assay (AID 2283093); details: primary human HUVEC with PBMC;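 further: PBMC viability measured as Alamar Blue reduction fluorescence at 546/580 nm; fitted both ways against DMSO so a hit may be loss or gain of signal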;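 on AC50: PBMC superantigen activated with SEB plus TSST-1 one hour after compound addition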
Outline: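 Alamar Blue reduction (6 h, 546/580 nm) reports PBMC cytotoxicity after 90 h superantigen activation (SEB, TSST-1; 20 ng/mL final each) with 1 h compound pre-treatment. Gain or loss of signal fitted versus DMSO.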

[13] = read-out: Interleukin-8 (IL8), CXCL8 (gene 3576); test: BSK_SAg_IL8: BioMAP Diversity Plus: SAg Assay for Interleukin-8 (IL8) Biomarker Activity (AID 2283094); details: primary human HUVEC with PBMC; actives raise or lower the signal
Outline: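 Primary human endothelial cells with PBMC, exposed 24 h; IL-8 determined by ELISA, analysed bidirectionally relative to DMSO.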

[14] = BSK_SAg_Proliferation: Cell Proliferation Assessment in the BioMAP Diversity Plus: SAg Assay (AID 2283095); details: primary human HUVEC with PBMC;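 further: relative cell number as total protein by SRB absorbance in sub-confluent culture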
Outline: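 A human primary co-culture of umbilical vein endothelium and blood mononuclear cells receives compound; relative cell number is quantified at 96 h by SRB staining and 560 nm absorbance, with DMSO-referenced bidirectional curve fitting.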

[15] = BSK_SAg_SRB: Viability Assessment in the BioMAP Diversity Plus: SAg Assay (AID 2283096); details: primary human HUVEC with PBMC;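 further: cells read one day after compound addition; hits may be either gain or loss of signal compared with DMSO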
Outline: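 This overt-cytotoxicity endpoint quantifies protein in human endothelial/PBMC co-cultures at 24 h using SRB absorbance (560 nm) after trichloroacetic acid fixation. Values reflect signal change from the DMSO negative control, fitted bidirectionally.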

[16] = biological target: human CYP19A1, CYP19A1 (gene 1588) (UniProt P11511); test: NVS_ADME_hCYP19A1: NovaScreen (NVS) CYP450-related Enzyme Activity (ADME) Assay for human CYP19A1 (AID 2283098; active means hit-call score of the fitted dose curve at least 0.9, where 1 is the maximum)
Sequence of human CYP19A1, CYP19A1 (gene 1588) (P11511 whole entry, looked up): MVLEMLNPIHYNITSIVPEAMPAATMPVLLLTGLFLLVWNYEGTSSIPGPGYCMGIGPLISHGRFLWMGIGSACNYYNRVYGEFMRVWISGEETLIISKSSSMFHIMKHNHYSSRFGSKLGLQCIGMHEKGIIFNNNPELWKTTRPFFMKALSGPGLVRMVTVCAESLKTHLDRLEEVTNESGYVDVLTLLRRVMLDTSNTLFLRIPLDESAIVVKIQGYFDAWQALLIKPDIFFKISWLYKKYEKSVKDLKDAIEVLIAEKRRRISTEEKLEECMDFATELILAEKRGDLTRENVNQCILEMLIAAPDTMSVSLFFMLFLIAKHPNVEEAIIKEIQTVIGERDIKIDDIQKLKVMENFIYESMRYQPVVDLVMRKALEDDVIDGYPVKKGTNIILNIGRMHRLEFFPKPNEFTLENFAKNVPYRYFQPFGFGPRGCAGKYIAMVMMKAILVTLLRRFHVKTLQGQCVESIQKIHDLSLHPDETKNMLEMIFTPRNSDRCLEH
Outline: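 Compounds were first screened at 10 uM in duplicate against purified enzyme, with a fluorogenic substrate and fluorescence intensity detection after 0.5 h. Inhibition appears as reduced signal against acetonitrile control.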

[17] = biological target: human CYP2B6, CYP2B6 (gene 1555) (UniProt P20813); test: NVS_ADME_hCYP2B6: NovaScreen (NVS) CYP450-related Enzyme Activity (ADME) Assay for human CYP2B6 (AID 2283101; active means hit-call score of the fitted dose curve at least 0.9, where 1 is the maximum)
Sequence of human CYP2B6, CYP2B6 (gene 1555) (P20813 whole entry, looked up): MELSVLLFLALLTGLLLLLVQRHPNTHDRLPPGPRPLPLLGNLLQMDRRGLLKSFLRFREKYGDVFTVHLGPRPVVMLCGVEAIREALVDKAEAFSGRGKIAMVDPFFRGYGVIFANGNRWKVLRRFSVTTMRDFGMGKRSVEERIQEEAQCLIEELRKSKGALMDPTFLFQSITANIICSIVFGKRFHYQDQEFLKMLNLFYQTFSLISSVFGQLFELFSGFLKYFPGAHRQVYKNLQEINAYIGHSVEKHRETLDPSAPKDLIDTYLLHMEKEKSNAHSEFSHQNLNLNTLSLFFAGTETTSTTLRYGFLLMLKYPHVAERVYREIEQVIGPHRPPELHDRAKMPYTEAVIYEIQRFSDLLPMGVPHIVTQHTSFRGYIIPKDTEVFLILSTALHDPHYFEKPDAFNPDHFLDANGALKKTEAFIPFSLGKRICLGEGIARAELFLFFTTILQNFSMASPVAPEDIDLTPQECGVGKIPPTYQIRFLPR
Outline: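 Fluorescence-based enzyme activity of recombinant human CYP2B6, measured 1 h post-dose against acetonitrile vehicle baseline. Screened at a single concentration of 10 uM in duplicate before concentration-response follow-up.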

[18] = biological target: human CYP1A2, CYP1A2 (gene 1544) (UniProt P05177); test: NVS_ADME_hCYP1A2: NovaScreen (NVS) CYP450-related Enzyme Activity (ADME) Assay for human CYP1A2 (AID 2283102; active means hit-call score of the fitted dose curve at least 0.9, where 1 is the maximum;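 further: fluorescence from turnover of a fluorogenic substrate by recombinant insect-cell CYP1A2; potency for inhibition since loss of fluorescence marks reduced CYP1A2 activity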)
Sequence of human CYP1A2, CYP1A2 (gene 1544) (P05177 whole entry, looked up): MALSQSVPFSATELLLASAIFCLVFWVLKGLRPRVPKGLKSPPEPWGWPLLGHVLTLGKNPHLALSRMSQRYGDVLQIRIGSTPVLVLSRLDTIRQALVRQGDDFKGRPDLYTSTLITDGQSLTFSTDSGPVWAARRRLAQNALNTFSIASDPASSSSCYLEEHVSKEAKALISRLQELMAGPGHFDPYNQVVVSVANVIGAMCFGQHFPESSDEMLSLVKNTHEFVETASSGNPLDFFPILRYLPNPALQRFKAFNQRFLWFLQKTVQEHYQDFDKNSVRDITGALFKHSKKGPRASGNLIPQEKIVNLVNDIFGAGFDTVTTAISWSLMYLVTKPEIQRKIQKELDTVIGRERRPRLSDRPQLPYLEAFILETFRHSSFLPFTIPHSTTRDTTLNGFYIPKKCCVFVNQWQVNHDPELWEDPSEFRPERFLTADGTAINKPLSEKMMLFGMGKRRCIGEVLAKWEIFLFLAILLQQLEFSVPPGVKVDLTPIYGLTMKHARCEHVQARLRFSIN
Outline: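 rec. hCYP1A2 (insect cells), cell-free; fluorogenic substrate; 0.5 h; FI read. Baseline = acetonitrile; signal loss = inhibition. 10 uM duplicate primary → conc. series for actives.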

[19] = biological target: human CYP2D6, CYP2D6 (gene 1565) (UniProt P10635); test: NVS_ADME_hCYP2D6: NovaScreen (NVS) CYP450-related Enzyme Activity (ADME) Assay for human CYP2D6 (AID 2283107; active means hit-call score of the fitted dose curve at least 0.9, where 1 is the maximum)
Sequence of human CYP2D6, CYP2D6 (gene 1565) (P10635 whole entry, looked up): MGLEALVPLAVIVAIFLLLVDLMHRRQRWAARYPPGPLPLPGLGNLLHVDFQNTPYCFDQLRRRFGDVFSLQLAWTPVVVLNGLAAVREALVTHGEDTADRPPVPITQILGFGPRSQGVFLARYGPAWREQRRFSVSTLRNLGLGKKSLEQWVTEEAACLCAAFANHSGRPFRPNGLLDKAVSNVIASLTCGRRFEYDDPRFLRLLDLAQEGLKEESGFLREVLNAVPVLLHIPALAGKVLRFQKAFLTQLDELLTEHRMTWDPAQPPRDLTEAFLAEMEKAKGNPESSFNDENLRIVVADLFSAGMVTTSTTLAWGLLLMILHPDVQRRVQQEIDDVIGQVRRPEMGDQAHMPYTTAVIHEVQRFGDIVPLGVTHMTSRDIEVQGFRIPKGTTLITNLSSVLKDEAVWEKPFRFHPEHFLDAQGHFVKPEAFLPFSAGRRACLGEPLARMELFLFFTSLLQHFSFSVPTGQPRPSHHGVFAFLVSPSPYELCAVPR
Outline: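 Insect-cell recombinant enzyme + fluorogenic substrate, cell-free; 1 h incubation; fluorescence intensity readout. Acetonitrile = neg. ctrl/baseline. Single-point 10 uM, duplicate; follow-up concentration series.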

Sequence of Tumor necrosis factor (Homo sapiens) (P01375 whole entry, looked up): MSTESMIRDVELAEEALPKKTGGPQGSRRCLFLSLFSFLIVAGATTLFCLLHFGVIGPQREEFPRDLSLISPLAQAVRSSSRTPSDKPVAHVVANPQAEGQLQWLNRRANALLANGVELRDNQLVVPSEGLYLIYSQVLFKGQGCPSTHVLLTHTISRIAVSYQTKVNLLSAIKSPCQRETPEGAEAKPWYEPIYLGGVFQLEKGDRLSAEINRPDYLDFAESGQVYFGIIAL
Sequence of E-selectin (Homo sapiens) (P16581 whole entry, looked up): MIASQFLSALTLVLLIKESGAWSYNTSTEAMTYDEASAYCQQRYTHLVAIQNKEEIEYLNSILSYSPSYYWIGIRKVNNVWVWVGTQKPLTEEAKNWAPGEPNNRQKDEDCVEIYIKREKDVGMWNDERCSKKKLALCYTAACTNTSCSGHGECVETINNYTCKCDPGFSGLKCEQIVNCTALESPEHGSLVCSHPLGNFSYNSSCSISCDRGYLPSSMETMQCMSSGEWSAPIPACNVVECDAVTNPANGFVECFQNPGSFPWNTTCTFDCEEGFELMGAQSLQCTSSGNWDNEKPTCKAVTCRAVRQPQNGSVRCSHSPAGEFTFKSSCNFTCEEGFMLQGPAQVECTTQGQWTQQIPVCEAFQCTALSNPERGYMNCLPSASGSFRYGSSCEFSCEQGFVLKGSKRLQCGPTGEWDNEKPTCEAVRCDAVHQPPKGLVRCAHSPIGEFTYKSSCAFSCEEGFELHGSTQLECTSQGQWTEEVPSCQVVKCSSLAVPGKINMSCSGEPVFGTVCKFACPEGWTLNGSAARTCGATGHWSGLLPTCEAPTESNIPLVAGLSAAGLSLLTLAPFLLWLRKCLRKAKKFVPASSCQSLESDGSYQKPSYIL

With `CCCCOCCOCCOCc1cc2c(cc1CCC)OCO2` the outcome [1] was “inactive”, the outcome [2] was “inactive” and the outcome [3] was “inactive”. For the same compound, the AC50 [4] was 25.3 µM (active), the outcome [5] was “inactive” and the outcome [6] was “inactive”. The outcome [7] was “inactive”, the outcome [8] was “inactive” and the outcome [9] was “inactive”. For the same compound, the outcome [10] was “inactive”, the outcome [11] was “inactive” and the AC50 [12] was 15.9 µM (active). The outcome [13] was “inactive”, the outcome [14] was “inactive” and the outcome [15] was “inactive”. The outcome [16] was “inactive”, the AC50 [17] was 10 µM (active) and the AC50 [18] was 1.53 µM (active). For the same compound, the AC50 [19] was 3.87 µM (active).
In the case of `CCCCOC(=O)[C@@H](C)Oc1ccc(Oc2ccc(C(F)(F)F)cn2)cc1`, the outcome [1] is reported as “inactive”, the outcome [2] is reported as “inactive” and the outcome [3] is reported as “inactive”. The outcome [4] was “inactive”, the outcome [5] was “inactive” and the outcome [6] was “inactive”. For the same compound, the outcome [7] was “inactive”, the outcome [8] was “inactive” and the outcome [9] was “inactive”. The outcome [10] was “inactive”, the outcome [11] was “inactive” and the outcome [12] was “inactive”. For the same compound, the outcome [13] was “inactive”, the outcome [14] was “inactive” and the outcome [15] was “inactive”.
With `CCNc1nc(N)nc(Cl)n1` the outcome [1] was “inactive”, the outcome [2] was “inactive” and the outcome [3] was “inactive”. For the same compound, the AC50 [4] was 14.3 µM (active), the outcome [5] was “inactive” and the outcome [6] was “inactive”. The outcome [7] was “inactive”, the outcome [8] was “inactive” and the outcome [9] was “inactive”. The outcome [10] was “inactive”, the outcome [11] was “inactive” and the outcome [12] was “inactive”. For the same compound, the outcome [13] was “inactive” and the outcome [15] was “inactive”.
With `O=C(Nc1ccc([N+](=O)[O-])cc1Cl)c1cc(Cl)ccc1O` the AC50 [1] was 0.178 µM (active), the AC50 [2] was 0.148 µM (active) and the outcome [3] was “inactive”. The AC50 [4] was 0.583 µM (active), the AC50 [5] was 0.175 µM (active) and the AC50 [6] was 0.148 µM (active). The AC50 [7] was 0.17 µM (active), the AC50 [8] was 0.335 µM (active) and the AC50 [9] was 0.148 µM (active). The AC50 [10] was 0.148 µM (active), the AC50 [11] was 0.289 µM (active) and the AC50 [12] was 1.78 µM (active). The AC50 [13] was 0.493 µM (active) and the AC50 [15] was 0.65 µM (active).
With `O=C(O)C1(C(=O)Nc2ccc(Cl)cc2Cl)CC1` the AC50 [1] was 7.72 µM (active), the outcome [2] was “inactive” and the outcome [3] was “inactive”. The outcome [4] was “inactive”, the outcome [5] was “inactive” and the AC50 [6] was 5.3 µM (active). For the same compound, the outcome [7] was “inactive”, the AC50 [8] was 9.21 µM (active) and the outcome [9] was “inactive”. For the same compound, the outcome [10] was “inactive”, the outcome [11] was “inactive” and the outcome [12] was “inactive”. The outcome [13] was “inactive”, the AC50 [14] was 12.3 µM (active) and the outcome [15] was “inactive”.
For `COC(=O)c1cccc(C)c1S(=O)(=O)NC(=O)Nc1nc(OCC(F)(F)F)nc(N(C)C)n1`, the outcome [1] was “inactive”, the outcome [2] was “inactive” and the outcome [3] was “inactive”. The outcome [4] was “inactive”, the outcome [5] was “inactive” and the outcome [6] was “inactive”. For the same compound, the outcome [7] was “inactive”, the outcome [8] was “inactive” and the outcome [9] was “inactive”. The outcome [10] was “inactive”, the outcome [11] was “inactive” and the outcome [12] was “inactive”. The outcome [13] was “inactive” and the outcome [15] was “inactive”.
With `c1ccc(Nc2ccccc2)cc1` the AC50 [1] was 3.51 µM (active), the outcome [2] was “inactive” and the outcome [3] was “inactive”. The AC50 [4] was 13 µM (active), the outcome [5] was “inactive” and the outcome [6] was “inactive”. For the same compound, the outcome [7] was “inactive”, the outcome [8] was “inactive” and the outcome [9] was “inactive”. The outcome [10] was “inactive”, the outcome [11] was “inactive” and the outcome [12] was “inactive”. For the same compound, the outcome [13] was “inactive”, the outcome [14] was “inactive” and the outcome [15] was “inactive”.
